According to PubChem BioAssay (NCATS):
Results filed as inconclusive are left out. Active and inactive are the calls of the source. Calls come from the whole dose curve; as a rule, active = well fitted curve in the direction sought with a large enough effect; inconclusive = small, poorly fitted or top-dose-only effect, or another doubt; inactive = no such curve, though single readings can be large; an effect the other way counts as inactive or inconclusive.

What was measured:
[1] = qHTS of pediatric cancer cell lines to identify multiple opportunities for drug repurposing: Primary screen for NB-EBc1 cells (AID 1347095)
Procedure, shortened: (§1)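 Phenotypic viability qHTS, 48 h compound exposure, CellTiter-Glo luminescence read-out; multi-concentration dosing so that potency and efficacy derive directly from the primary screen's curves.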

[2] = qHTS of pediatric cancer cell lines to identify multiple opportunities for drug repurposing: Primary screen for U-2 OS cells (AID 1347096); note: nearly all actives have a fitted effect of over 50% in size
Procedure, shortened: (§2)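 Cells (500-1,000/well) rested 5 h, then received compounds for 48 h; metabolically active cells were measured by CellTiter-Glo luminescence. Final concentrations spanned up to 46 µM (MIPE, 11-point) or 0.59 nM-46 µM (NPC, 8-point) in primary screens, 11-point in follow-ups.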

[3] = qHTS of pediatric cancer cell lines to identify multiple opportunities for drug repurposing: Primary screen for Saos-2 cells (AID 1347097); note: nearly all actives have a fitted effect of over 40% in size
Procedure, shortened: as §1

[4] = qHTS of pediatric cancer cell lines to identify multiple opportunities for drug repurposing: Primary screen for SK-N-SH cells (AID 1347098);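 note: DMSO served as neutral control and bortezomib at 2.3 µM as positive control; nearly all actives have a fitted effect of over 65% in size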
Procedure, shortened: as §2

[5] = qHTS of pediatric cancer cell lines to identify multiple opportunities for drug repurposing: Primary screen for NB1643 cells (AID 1347099); note: nearly all actives have a fitted effect of over 50% in size; note: potency is the fitted concentration of half-maximal effect
Procedure, shortened: as §1

[6] = qHTS of pediatric cancer cell lines to identify multiple opportunities for drug repurposing: Primary screen for BT-12 cells (AID 1347101); note: nearly all actives have a fitted effect of over 25% in size
Procedure, shortened: as §2

[7] = qHTS of pediatric cancer cell lines to identify multiple opportunities for drug repurposing: Primary screen for Rh18 cells (AID 1347102); note: nearly all actives have a fitted effect of over 65% in size
Procedure, shortened: as §2

[8] = qHTS of pediatric cancer cell lines to identify multiple opportunities for drug repurposing: Primary screen for RD cells (AID 1347104); note: nearly all actives have a fitted effect of over 55% in size
Procedure, shortened: as §1

[9] = qHTS of pediatric cancer cell lines to identify multiple opportunities for drug repurposing: Primary screen for MG 63 (6-TG R) cells (AID 1347105); note: nearly all actives have a fitted effect of over 50% in size
Procedure, shortened: as §1

[10] = qHTS of pediatric cancer cell lines to identify multiple opportunities for drug repurposing: Primary screen for control Hh wild type fibroblast cells (AID 1347106);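 note: series mostly up to about 46 µM; a drop in luminescence marks cytotoxicity and a rise apparent proliferation; nearly all actives have a fitted effect of over 55% in size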
Procedure, shortened: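 Viability after 48 h compound treatment at 37C, 500-1,000 cells/well, read as ATP luminescence with CellTiter-Glo. Primary screens used 11-point (MIPE, 0.78 nM-46 µM) or 8-point (NPC, 0.59 nM-46 µM) final concentrations; follow-up screens used 11-point dilutions.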

[11] = qHTS of pediatric cancer cell lines to identify multiple opportunities for drug repurposing: Primary screen for Rh30 cells (AID 1347107); note: series mostly up to about 46 µM; nearly all actives have a fitted effect of over 75% in size
Procedure, shortened: as §2

[12] = qHTS of pediatric cancer cell lines to identify multiple opportunities for drug repurposing: Primary screen for Rh41 cells (AID 1347108);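 note: series mostly up to about 46 µM; luminescence drop marks cytotoxic hits; nearly all actives have a fitted effect of over 70% in size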
Procedure, shortened: as §1

[13] = qHTS of pediatric cancer cell lines to identify multiple opportunities for drug repurposing: Primary screen for OHS-50 cells (AID 1347103); note: nearly all actives have a fitted effect of over 40% in size; note: potency is the fitted concentration of half-maximal effect
Procedure, shortened: as §2

[14] = qHTS of pediatric cancer cell lines to identify multiple opportunities for drug repurposing: Primary screen for LAN-5 cells (AID 1347100)
Procedure, shortened: as §2

[15] = qHTS of pediatric cancer cell lines to identify multiple opportunities for drug repurposing: Confirmatory screen for NB1643 cells (AID 1347109); note: nearly all actives have a fitted effect of over 45% in size
Procedure, shortened: as §2

[16] = qHTS of pediatric cancer cell lines to identify multiple opportunities for drug repurposing: Confirmatory screen for A673 cells (AID 1347110);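 note: potency is the fitted concentration of half-maximal effect; cells exposed to compound for 48 h before the viability read; nearly all actives have a fitted effect of over 65% in size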
Procedure, shortened: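 qHTS titration format: primary MIPE 0.78 nM-46 µM (11 pts), NPC 0.59 nM-46 µM; confirmation 11 pts. 48 h, CTG luminescence.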

[17] = qHTS of pediatric cancer cell lines to identify multiple opportunities for drug repurposing: Confirmatory screen for SK-N-MC cells (AID 1347111);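 note: potency is the fitted concentration of half-maximal effect; cells exposed to compound for 48 h before the readout; nearly all actives have a fitted effect of over 70% in size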
Procedure, shortened: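 Seed 500-1,000 cells/well; rest 5 h at 37 degrees C. Pin-transfer compounds, 11-point titration. Incubate 48 h. Add CellTiter-Glo, 15 min RT, read luminescence.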

[18] = qHTS of pediatric cancer cell lines to identify multiple opportunities for drug repurposing: Confirmatory screen for LAN-5 cells (AID 1347113); note: nearly all actives have a fitted effect of over 65% in size
Procedure, shortened: as §2

[19] = qHTS of pediatric cancer cell lines to identify multiple opportunities for drug repurposing: Confirmatory screen for NB-EBc1 cells (AID 1347115);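 note: cells exposed to compound for 48 h before the viability read; nearly all actives have a fitted effect of over 45% in size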
Procedure, shortened: as §2

Measured: Potency

COc1ccc(CCC(C)=O)cc1
inactive: [1] | [2] | [3] | [4] | [5] | [6] | [7] | [8] | [9] | [10] | [11] | [12]

CO/N=C(/C(=O)N[C@@H]1C(=O)N2C(C(=O)[O-])=C(C[n+]3ccn4ncccc43)CS[C@H]12)c1nsc(N)n1
inactive: [1] | [2] | [3] | [4] | [5] | [6] | [7] | [13] | [8] | [11] | [12]

CCC(=O)O[C@H]1[C@H](O[C@@H]2[C@@H](C)[C@H](O[C@H]3C[C@@](C)(OC)[C@@H](O)[C@H](C)O3)[C@@H](C)C(=O)O[C@H](CC)[C@@](C)(O)[C@H](O)[C@@H](C)C(=O)[C@H](C)C[C@@]2(C)O)O[C@H](C)C[C@@H]1N(C)C
inactive: [1] | [2] | [3] | [4] | [14] | [7] | [13] | [8] | [9] | [10] | [11] | [12]

O=C(O)CCC(=O)OC[C@@H](NC(=O)C(Cl)Cl)[C@H](O)c1ccc([N+](=O)[O-])cc1
inactive: [1] | [2] | [3] | [4] | [14] | [6] | [7] | [13] | [8] | [9] | [10]

CC(=O)[C@@]1(O)CC[C@H]2[C@@H]3C[C@H](C)C4=CC(=O)CC[C@]4(C)[C@H]3CC[C@@]21C
inactive: [1] | [2] | [3] | [4] | [5] | [7] | [8] | [9] | [10] | [11] | [12] | [15] | [18] | [19]
active: [13] 27.6 µM | [16] 0.261 µM | [17] 4.14 µM

Nc1c[n+](N2CCOCC2)no1
inactive: [1] | [2] | [3] | [5] | [14] | [6] | [7] | [13] | [8] | [9] | [10] | [11] | [12]

COC(=O)c1cc(Cl)ccc1NS(=O)(=O)C(F)(F)F
inactive: [1] | [2] | [3] | [5] | [14] | [6] | [13] | [8] | [10] | [11] | [12]

CN1C(=O)c2ccccc2C1=O
inactive: [1] | [2] | [3] | [5] | [14] | [6] | [7] | [13] | [8] | [9] | [10] | [11] | [12]

C=CCOc1cc(Cl)ccc1C(=O)NCCN(CC)CC
inactive: [1] | [2] | [3] | [5] | [14] | [6] | [7] | [8] | [9] | [10] | [12]

CCOC(=O)c1ccc(NC(=O)CN2CCCCC2)cc1
inactive: [1] | [2] | [3] | [5] | [14] | [6] | [7] | [13] | [8] | [10] | [11] | [12]

CNC(=O)c1cnn(-c2nc(N)c3ncn([C@@H]4O[C@H](CO)[C@@H](O)[C@H]4O)c3n2)c1
inactive: [1] | [2] | [3] | [5] | [14] | [7] | [13] | [8] | [9] | [10] | [11] | [12]

CSc1ccc(/C=C2/C(C)=C(CC(=O)O)c3cc(F)ccc32)cc1
inactive: [1] | [2] | [3] | [5] | [14] | [6] | [7] | [13] | [8] | [9] | [10] | [11] | [12]

Nc1ccc(C(=O)OCC(O)CO)cc1 (stereo not given)
inactive: [1] | [2] | [3] | [14] | [6] | [7] | [13] | [8] | [9] | [11] | [12]
active: [5] 0.001 µM
